According to the supplement of paper PMC12350171:
Counter-ions that a name gives are not always drawn. A number with no mark means an inactive call.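 The calls were made as follows: active = AUC significantly below DMSO controls by Student t-fit with adjusted P under 0.01; inactive = not significantly reduced.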

Tested on: Haemophilus parainfluenzae
Test: growth AUC normalised to DMSO control (fraction of control); higher = less growth inhibition, active = hit call of the paper
Conditions: 20 µM
How it was run: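 Three biological replicates were carried out, with OD578 read hourly for 24 h. Before inoculation at a starting OD578 of 0.01, pathogens were passaged anaerobically twice; plates were pre-reduced mGAM containing 20 μM compound and 1% DMSO, sealed with breathable membranes, and the Haemophilus parainfluenzae medium carried added hemin and NAD. Area under each growth curve was calculated by the trapezoidal rule up to the exponential-to-stationary transition and normalised to DMSO controls on the same plate.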

SMILES	growth AUC normalised to DMSO control
COc1ccccc1OCC(O)CN1CCN(CC(=O)Nc2c(C)cccc2C)CC1 (stereo unspecified) [Ranolazine]	1.03
O=C(Nc1cccc2c(=O)cc(-c3nnn[nH]3)oc12)c1ccc(OCCCCc2ccccc2)cc1 [Pranlukast]	0.996
CN(Cc1cnc2nc(N)nc(N)c2n1)c1ccc(C(=O)N[C@@H](CCC(=O)O)C(=O)O)cc1 [Amethopterin]	0.0201 (active)
Oc1c(Cl)cc(Cl)c(Cl)c1Cc1c(O)c(Cl)cc(Cl)c1Cl [Hexachlorophene]	0.0305 (active)
CN(Cc1ccc(C(C)(C)C)cc1)Cc1cccc2ccccc12 [Butenafine hydrochloride]	0.913
CCCCC[C@H](O)/C=C/[C@H]1[C@H](O)CC(=O)[C@@H]1CCCCCCC(=O)O [Alprostadil]	0.903
CN(C)CCCSC(=N)N [Dimaprit dihydrochloride]	1.01
COc1cc2nc(N3CCN(C(=O)C4CCCO4)CC3)nc(N)c2cc1OC (stereo unspecified) [Terazosin hydrochloride]	0.978
Cc1cn([C@H]2C=C[C@@H](CO)O2)c(=O)[nH]c1=O [Stavudine]	1.02
CN(c1nccc(=O)[nH]1)C1CCN(c2nc3ccccc3n2Cc2ccc(F)cc2)CC1 [Mizolastine]	1.11
CCN1CCCC1CNC(=O)c1cc(S(N)(=O)=O)ccc1OC (stereo unspecified) [Sulpiride]	1.02
O=C(NCCO[N+](=O)[O-])c1cccnc1 [Nicorandil]	0.987
Nc1ccn([C@@H]2O[C@H](CO)[C@@H](O)[C@@H]2O)c(=O)n1 [Cytarabine]	0.999
CN(C)CCCN1c2ccccc2Sc2ccccc21 [Promazine hydrochloride]	0.841
COc1ccccc1O [Guaiacol]	0.998
C#C[C@]1(OC(C)=O)CC[C@H]2[C@@H]3CCC4=C[C@@H](OC(C)=O)CC[C@@H]4[C@H]3CC[C@@]21C [Ethynodiol diacetate]	0.974
CCCCOc1cc(C(=O)NCCN(CC)CC)c2ccccc2n1 [Dibucaine]	0.849
CC1COc2c(N3CCN(C)CC3)c(F)cc3c(=O)c(C(=O)O)cn1c23 (stereo unspecified) [Ofloxacin]	0.0492 (active)
CN(C)CCOC(c1ccccc1)c1ccccc1.Cn1c(=O)c2[nH]c(Cl)nc2n(C)c1=O [Dimenhydrinate]	0.901
CCC(C)(CN(C)C)OC(=O)c1ccccc1 (stereo unspecified) [Amyleine hydrochloride]	1.01
NC(=O)N/N=C/c1ccc([N+](=O)[O-])o1 [Nitrofural]	0.465 (active)
CNCCC=C1c2ccccc2CCc2ccccc21 [Nortriptyline hydrochloride]	0.966
CN1CCCN(C(c2ccccc2)c2ccc(Cl)cc2)CC1 (stereo unspecified) [Homochlorcyclizine dihydrochloride]	0.942
NS(=O)(=O)c1cc2c(cc1Cl)NCNS2(=O)=O [Hydrochlorothiazide]	0.967

SMILES	growth AUC normalised to DMSO control
C[C@]12CCC(=O)C=C1C=C[C@@H]1[C@@H]2CC[C@@]2(C)[C@H]1CC[C@@]21CCC(=O)O1 [Canrenone]	1
CC(=O)O[C@H]1C(=O)[C@@]2(C)[C@H]([C@H](OC(=O)c3ccccc3)[C@]3(O)C[C@H](OC(=O)[C@H](O)[C@@H](NC(=O)c4ccccc4)c4ccccc4)C(C)=C1C3(C)C)[C@]1(OC(C)=O)CO[C@@H]1C[C@@H]2O [Paclitaxel]	1.08
CC(Cc1cccc(C(F)(F)F)c1)NCCOC(=O)c1ccccc1 (stereo unspecified) [Benfluorex]	0.93
CCCN(CCC)S(=O)(=O)c1ccc(C(=O)O)cc1 [Probenecid]	1.02
Clc1ccccc1CN1CCc2sccc2C1 [Ticlopidine hydrochloride]	0.972
Cc1cc(C(C)(C)C)c(O)c(C)c1CC1=NCCN1 [Oxymetazoline hydrochloride]	0.991
CC(C)(Oc1ccc(Cl)cc1)C(=O)O [Clofibric acid]	0.908
CCCCNc1ccc(C(=O)OCCN(C)C)cc1 [Tetracaine hydrochloride]	1.16
CN1Cc2c(N)cccc2C(c2ccccc2)C1 (stereo unspecified) [Nomifensine maleate]	0.915
O=C(OCC(O)CO)c1ccccc1Nc1ccnc2cc(Cl)ccc12 (stereo unspecified) [Glafenine hydrochloride]	0.978
CN(C)CCCN1c2ccccc2Sc2ccc(Cl)cc21 [Chlorpromazine hydrochloride]	0.981
CCOC(=O)Nc1ccc2c(c1)N(C(=O)CCN1CCOCC1)c1ccccc1S2 [Moricizine hydrochloride]	0.998
CCCCC(CC)CNC(=N)NC(=N)NCCCCCCNC(=N)NC(=N)NCC(CC)CCCC (stereo unspecified) [Alexidine dihydrochloride]	0.861
Cc1ccc(S(=O)(=O)NC(=O)NN2CCCCCC2)cc1 [Tolazamide]	1.04
Nc1ccccc1S(N)(=O)=O [o-Sulfanilamide]	0.898
Nc1cc(-c2ccncc2)c[nH]c1=O [Amrinone]	1.09
CC(=O)CCCCn1c(=O)c2c(ncn2C)n(C)c1=O [Pentoxifylline]	1.01
C=CCOc1ccccc1OCC(O)CNC(C)C (stereo unspecified) [Oxprenolol hydrochloride]	0.958
CC(C)(C)NCC(O)COc1cccc2c1CC(O)C(O)C2 (stereo unspecified) [Nadolol]	1
CN1CCOC(c2ccccc2)c2ccccc2C1 (stereo unspecified) [Nefopam hydrochloride]	1
COC(=O)[C@H]1[C@H]2C[C@@H]3c4[nH]c5cc(OC)ccc5c4CCN3C[C@H]2C[C@@H](OC(=O)c2cc(OC)c(OC)c(OC)c2)[C@@H]1OC [Reserpine]	1.07
O=C(O)Cc1cc(I)c(Oc2ccc(O)c(I)c2)c(I)c1 [Tiratricol]	0.896
CCN(CC)C(=O)c1ccc(O)c(OC)c1 [Ethamivan]	1.03
CCN(CC)CCNC(=O)COc1ccc(OC)cc1 [Mefexamide hydrochloride]	0.985

SMILES	growth AUC normalised to DMSO control
C[C@H]1C[C@H]2[C@@H]3CCC4=CC(=O)C=C[C@]4(C)[C@@]3(F)[C@@H](O)C[C@]2(C)[C@@]1(O)C(=O)CO [Betamethasone]	0.974
Cc1ccc(-c2ncc(Cl)cc2-c2ccc(S(C)(=O)=O)cc2)cn1 [Etoricoxib]	1
N[C@@H](Cc1cc(I)c(Oc2cc(I)c(O)c(I)c2)c(I)c1)C(=O)O [(L) Thyroxine]	0.96
CNCCC=C1c2ccccc2C=Cc2ccccc21 [Norcyclobenzaprine]	0.91
Cc1cnc(NC(=O)C2=C(O)c3ccccc3S(=O)(=O)N2C)s1 [Meloxicam]	0.968
C[C@@H](c1ncncc1F)[C@](O)(Cn1cncn1)c1ccc(F)cc1F [Voriconazole]	0.977
C[C@H](CCC(=O)O)[C@H]1CC[C@H]2[C@@H]3CC[C@@H]4C[C@H](O)CC[C@]4(C)[C@H]3CC[C@]12C [Lithocholic acid]	1.04
COc1cccc2c1C(=O)c1c(O)c3c(c(O)c1C2=O)C[C@@](O)(C(C)=O)C[C@@H]3O[C@H]1C[C@H](N)[C@H](O)[C@H](C)O1 [Daunorubicin hydrochloride]	0.997
CC(C)NCC(O)COc1cccc2[nH]ccc12 (stereo unspecified) [Pindolol]	1.05
O=S(=O)(O)CCS [Coenzyme M]	1.06
NCCCCCC(=O)O [Aminocaproic acid]	1.1
COC(=O)[C@@H]1[C@H]2C[C@H]3c4[nH]c5ccccc5c4CCN3C[C@@H]2CC[C@@H]1O [Yohimbine hydrochloride]	0.971
COc1c(N2CCNC(C)C2)c(F)cc2c(=O)c(C(=O)O)cn(C3CC3)c12 (stereo unspecified) [Gatifloxacin]	0.0535 (active)
N[C@@H](Cc1ccc(O)c(O)c1)C(=O)O [Levodopa]	1.02
COc1ccc2cc([C@H](C)C(=O)O)ccc2c1 [(S)-Naproxen]	1
CC(=O)CC(c1ccccc1)c1c(O)c2ccccc2oc1=O (stereo unspecified) [Warfarin]	1.02
Cc1ccc(/C(=C\CN2CCCC2)c2ccccn2)cc1 [Triprolidine hydrochloride]	0.961
CC(C)(C)NC(=O)[C@H]1CC[C@H]2[C@@H]3CC[C@H]4NC(=O)C=C[C@]4(C)[C@H]3CC[C@]12C [Finasteride]	1.06
COc1ccc2c(c1)c(CC(=O)OCC(=O)O)c(C)n2C(=O)c1ccc(Cl)cc1 [Acemetacin]	0.988
CC(=O)c1ccc2c(c1)N(CCCN1CCC(CCO)CC1)c1ccccc1S2 [Piperacetazine]	1.09
CN[C@@H]1[C@H](O[C@H]2[C@H](O[C@H]3[C@H](O)[C@@H](O)[C@H](N=C(N)N)[C@@H](O)[C@@H]3N=C(N)N)O[C@@H](C)[C@]2(O)C=O)O[C@@H](CO)[C@H](O)[C@H]1O [Streptomycin sulfate]	0.633 (active)
CC(C)Cc1ccc([C@H](C)C(=O)O)cc1 [(S,+) Ibuprofen]	0.941
CN1CCN(C(c2ccccc2)c2ccccc2)CC1 [Cyclizine hydrochloride]	0.995
